Data on four compounds can be found in PubChem BioAssay (NCATS).

Each structure is given as a SMILES string. Results filed as inconclusive are left out. A number with no mark means an inactive call. The source made the active and inactive calls. Calls follow the shape of the dose curve; as a rule, active = well fitted inhibition curve with a large enough effect; inconclusive = small, poorly fitted or top-dose-only effect; inactive = flat fitted curve, though single readings scatter.

The subject of test [1] is HEK293. Kind of test: Cytotoxic Profiling of Annotated Libraries Using Quantitative High-Throughput Screening (AID 1296008). Also: potency is read from the fitted curve at half-maximal effect. As to max response: % is scaled to controls: 0 for no effect and ±100 for the full control effect. The following applies: Five cell lines viability, CellTiter-Glo ATP luminescence, 48-72 h; max response: active compounds read low. Summed up:
(§1)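 Cells exposed to compounds for 48 or 72 hr at 37 degrees Celsius. Viability read as ATP-coupled luminescence with CellTiter-Glo after 10 min at room temperature.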
A general note: Cellular ATP, detected with luciferase, serves as a proxy for viable cell number.

In test [2] the test system is HaCat. The test is described as above. The following applies: Five cell lines viability, CellTiter-Glo ATP luminescence, 48-72 h; max response: active compounds read low. Summed up: as §1
Test [3] deals with KB-3-1. The test is described as above. The following applies: Five cell lines viability, CellTiter-Glo ATP luminescence, 48-72 h; max response: active compounds read low. Summed up:
as §1

Test [4] concerns NIH3T3. Described as above. The following applies: Five cell lines viability, CellTiter-Glo ATP luminescence, 48-72 h; max response: active compounds read low. Summed up:
as §1

Test [5] concerns CRL-7250. The description is as above. The following applies: Five cell lines viability, CellTiter-Glo ATP luminescence, 48-72 h; max response: active compounds read low. In outline: as §1
The subject of test [6] is HACAT. Kind of test: qHTS assay to identify novel small-molecules to repurpose for Merkel cell carcinoma treatment (AID 1296009). The following applies: MCC and control cell lines, CellTiter-Glo viability, 72 h; at 44.8 µM (top of the series) unless noted. Summed up:
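CellTiter-Glo luminescence after 72 hr compound exposure at 37 degree celsius gave cell viability. Libraries NPC and MIPE were run as 8- and 11-point dose responses; RLUs normalized to DMSO (negative) and no-cell (cytotoxicity) controls.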
For orientation: qHTS replaces the single test concentration by a dilution series.
Also: nearly all actives have a fitted effect of over 60% in size.

Regarding `CC(C)N(CCCNC(=O)Nc1ccc(C(C)(C)C)cc1)C[C@H]1O[C@@H](n2cc(Br)c3c(N)ncnc32)[C@H](O)[C@H]1O`, the values for the Potency in test [1] and in test [3] were 18.7 µM (active) and 26.4 µM (active), respectively. In test [2], the max response was -6.68%.

Regarding `Cc1[nH]c(C=C2C(=O)Nc3ccc(S(=O)(=O)N(C)c4cccc(Cl)c4)cc32)c(C)c1C(=O)N1CCN(C)CC1`, the Potency in test [1] is 5.26 µM (active); in test [4] it was 9.35 µM (active). Moreover, the max response in test [2] was -0.347%.

Turning to `NCc1c[nH]c(=S)n1[C@H]1CCc2c(F)cc(F)cc2C1`, the Potency in test [5] was 16.6 µM (active). Also, the compound was called inactive in test [2] and in test [6].

Consider `C=CCc1cccc(C=NNC(=O)CN2CCN(Cc3ccccc3)CC2)c1O`, for which the Potency in test [1] is 13.2 µM (active).
